Inconclusive results are not listed. Active and inactive are the calls of the source. The call rests on the fitted dose curve; in most records, active means well fitted curve in the direction sought with a large enough effect; inconclusive means small, poorly fitted or top-dose-only effect, or another doubt; inactive means no such curve, though single readings can be large; an effect the other way counts as inactive or inconclusive.
Legend:
[1] = G06 Cancer Cell Toxicity qHTS against the NCATS CANVASS Library (AID 1347368); conditions: G06 dog glioma cells, viability ATP luminescence, 72 h; series mostly up to 91.4 µM
How it was run: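 Cytotoxicity toward canine glioma G06 cells is scored from cellular ATP via luminescence after 72 hr compound exposure at 500 cells/well.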

[2] = qHTS for ATAD5 Antagonist screened against the NCATS CANVASS Library (AID 1347370); conditions: HEK293T-ATAD5-luc, 5-FUrd stimulated, luminescence, 16 h; series mostly up to 91.4 µM
How it was run: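 HEK293T cells with a stably integrated ATAD5-controlled luciferase reporter were exposed to compounds (11-pt) alongside 10 uM 5-fluorouridine as ATAD5 stabilizer for 16hr at 37C. Viability was read by CellTiter-Fluor fluorescence, then ATAD5 by luminescence.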

[3] = J3T Cancer Cell Toxicity qHTS against the NCATS CANVASS Library (AID 1347371); conditions: J3T dog glioma viability, ATP luminescence, 72 h; at 91.4 µM (top of the series)
How it was run: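 Viability of the J3T glioma line from dog is scored by ATP luminescence after a 72 hr incubation with natural products.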

[4] = biological target: Nuclear receptor subfamily 1 group I member 3 (Homo sapiens) (UniProt Q14994); experiment: qHTS for Constitutive Androstane Receptor (CAR) Antagonist screened against the NCATS CANVASS Library (AID 1347372); conditions: HepG2-hCAR-CYP2B6 luciferase, CITCO-stimulated antagonist mode; series mostly up to 91.4 µM
How it was run: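 HepG2-CYP2B6-hCAR double-stable cells plated, 4hr attach; cpd pin-transferred; CITCO 50 nM final; 24hr 37C/5% CO2; CellTiter-Fluor 1hr (fluorescence), then ONE-Glo luminescence.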

[5] = biological target: Nuclear receptor subfamily 1 group I member 3 (Homo sapiens) (UniProt Q14994); experiment: qHTS for Constitutive Androstane Receptor (CAR) Agonist screened against the NCATS CANVASS Library (AID 1347373); conditions: HepG2-hCAR-CYP2B6 luciferase reporter, ONE-Glo luminescence; series mostly up to 91.4 µM
How it was run: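 CAR agonism is scored as CYP2B6-promoter luciferase induction in a double-stable transfected HepG2 line, where 1.5uM PK11195 is included in each well. Compounds were tested over a 24hr exposure.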

[6] = 10-beta competent E. coli microbial cell viability qHTS against the NCATS CANVASS Library (AID 1347376); conditions: E. coli 10-beta viability, BacTiter-Glo ATP luminescence, overnight; series mostly up to 91.4 µM
How it was run: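 Cytotoxicity toward competent E. coli is scored from cellular ATP content via BacTiter-Glo luminescence following overnight compound exposure at 37C, 5% CO2.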

[7] = DH5-alpha competent E. coli microbial cell viability qHTS against the NCATS CANVASS Library (AID 1347377); conditions: BacTiter-Glo ATP luminescence, overnight; series mostly up to 91.4 µM
How it was run: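 Cell viability of competent DH5-alpha E. coli is scored from ATP content by luminescence. Cells sit overnight at 37C with compound across an 11-point concentration series.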

[8] = qHTS for H2AX Agonists against the NCATS CANVASS Library (AID 1347378); conditions: CHO-K1 H2AX phosphorylation, HTRF TR-FRET, 3 h; series mostly up to 153 µM
How it was run: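 Signal is the 665/620 nm emission ratio from europium cryptate and d2 antibody pair, rising with S139-phosphorylated H2AX. CHO-K1 cells saw test agents for 3 hr at 37C; detection ran 24 hr at room temperature.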

[9] = qHTS for Inflammasome Signaling Inhibitors: IL-1-beta AlphaLISA screen against the NCATS CANVASS Library (AID 1347379); conditions: THP-1 LPS/ATP, IL-1B AlphaLISA secretion, 16 h; at 114 µM (top of the series)
How it was run: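 Human THP-1 cells were pretreated 1 hr at 37 °C with compounds (up to 57.5 uM final), then stimulated with LPS (250 ng/mL final) and ATP (1.25 mM final). Secreted IL-1B was read by AlphaLISA after 16 hr.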

[10] = qHTS for Antimalaria activity screened against the NCATS CANVASS Library (AID 1347380); conditions: P. falciparum Dd2 growth, SYBR Green fluorescence, 72 h; series mostly up to 57 µM
How it was run: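 Growth inhibition of asexual erythrocytic P. falciparum Dd2 was quantified by SYBR Green DNA staining. Cultures grew 72 h with compound (11-point series) in hypoxic gas at 37C; lysis and staining lasted 18 h.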

[11] = Inflammasome Signaling qHTS Counterscreen: IL-1-beta AlphaLISA counterscreen against the NCATS CANVASS Library (AID 1347381); conditions: Purified IL-1beta AlphaLISA signal interference counterscreen; series mostly up to 114 µM
How it was run: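 To flag interference with the AlphaLISA read-out, a known amount of purified IL-1-beta (4 pg) replaced cell supernatant. Detection used anti-IL-1-beta acceptor beads, biotinylated antibody and streptavidin donor beads at room temperature.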

[12] = Cytotoxicity qHTS for assessment of Hepg2 cells membrane integrity screened against the NCATS CANVASS Library (AID 1347387); conditions: HepG2 LDH release (CytoTox-ONE) fluorescence, 5 h; series mostly up to 91.4 µM
How it was run: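 Fluorescence proportional to lysed-cell number, from LDH leaking out of HepG2 cells exposed 5 hr at 37C to 0.59 nM - 46 uM compound (11-point qHTS), is measured after 10 min with CytoTox-ONE.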

[13] = qHTS for Activators of p53 Stress Response Pathway screened against the NCATS CANVASS Library (AID 1347388); conditions: p53RE-bla HCT-116, beta-lactamase reporter, 16 h; series mostly up to 91.4 µM
How it was run: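 Beta-lactamase reporter driven by p53 response elements in HCT-116 cells, read as the 460 nm/530 nm emission ratio after CCF4 loading, following 16 h of exposure to an 11-point series. Cell viability was measured in the same wells by CellTiter-Glo luminescence.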

[14] = qHTS assay for small molecule disruptors of mitochondrial membrane potential screened against the NCATS CANVASS Library (AID 1347389); conditions: HepG2 mitochondrial membrane potential, m-MPI red/green ratio, 1.5 h; series mostly up to 91.4 µM
How it was run: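 Compounds tested in 11-point qHTS series on HepG2 cells for 1 hr; membrane-potential dye added for 30 min at 37C. Lower red-to-green ratio indicates loss of potential.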

[15] = Secretion counterscreen for inhibitors of the SERCaMP assay screened against the NCATS CANVASS Library (AID 1347390); conditions: SH-SY5Y constitutive GLuc secretion, luminescence, 20 h; series mostly up to 152 µM
How it was run: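 Natural products are titrated in an 11-point series up to 77 uM onto SH-SY5Y-GLuc STOP cells for 20 h. Secreted reporter activity is measured as coelenterazine-driven luminescence, with Brefeldin A on each plate.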

[16] = qHTS for activators of Nrf2/ARE signaling pathway screened against the NCATS CANVASS Library (AID 1347391); conditions: ARE-bla HepG2, beta-lactamase reporter, 16 h; series mostly up to 91.4 µM
How it was run: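 Cells carrying an ARE-driven beta-lactamase reporter (HepG2 background) are dosed for 16 h, then stained with CCF4. Cell viability in the same wells is measured by CellTiter-Glo luminescence.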

[17] = qHTS for activators of dead-cell proteases activity screened against the NCATS CANVASS Library (AID 1347392); conditions: HepG2 cytotoxicity, dead-cell protease luminescence, 5 h; series mostly up to 91.4 µM
How it was run: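 Compounds are pin-transferred onto attached HepG2 cells, giving 11 final concentrations. After 5 h at 37C, AAF-aminoluciferin reagent is added and luminescence is recorded at room temperature.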

[18] = Vero-766 cells viability qHTS against the NCATS CANVASS Library: Counterscreen for Zika virus inhibition assay (AID 1347394); conditions: Vero 766 viability, CellTiter-Glo luminescence, 72 h; series mostly up to 91.4 µM
How it was run: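 Counterscreen for toxicity: Vero 766 cells exposed 72 h to an 11-point compound series, viability by CellTiter-Glo.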

[19] = qHTS for inhibitors of Wild type Zika virus screened against the NCATS CANVASS Library (AID 1347396); conditions: Vero cells, Zika virus CPE, CellTiter-Glo, 72 h; series mostly up to 91 µM
How it was run: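 Vero 766 cells, 1000/well, o/n attach; cpds pin-transferred (11-pt qHTS); WT Zika added; 72 h, 37C, 5% CO2; CellTiter Glo lumi. Uninfected + vehicle = 100% inhibition.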

[20] = Viability qHTS for inhibitors of the SERCaMP assay screened against the NCATS CANVASS Library (AID 1347400); conditions: SH-SY5Y SERCaMP cells viability, CellTiter-Glo, 48 h; series mostly up to 183 µM
How it was run: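 Cytotoxicity counter-screen: ATP content (CellTiter-Glo luminescence) of SH-SY5Y-GLuc SERCaMP MJH297 cells after 48 h at 37C with compounds in an 11-point qHTS series.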

Measured: outcome

Chain of Nuclear receptor subfamily 1 group I member 3 (Homo sapiens) (Q14994 whole entry, looked up): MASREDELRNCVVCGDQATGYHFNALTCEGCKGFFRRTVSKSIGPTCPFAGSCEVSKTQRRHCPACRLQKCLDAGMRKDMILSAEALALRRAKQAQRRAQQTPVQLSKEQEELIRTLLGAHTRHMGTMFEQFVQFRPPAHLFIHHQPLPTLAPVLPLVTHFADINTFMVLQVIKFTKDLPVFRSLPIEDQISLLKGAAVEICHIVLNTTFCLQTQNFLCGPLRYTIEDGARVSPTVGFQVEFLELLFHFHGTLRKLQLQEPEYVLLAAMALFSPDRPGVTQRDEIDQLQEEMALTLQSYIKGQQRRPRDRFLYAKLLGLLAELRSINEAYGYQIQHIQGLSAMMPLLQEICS

NCCc1ccc(O)cc1
inactive: [1] | [2] | [3] | [4] | [5] | [6] | [7] | [8] | [9] | [10] | [11] | [12] | [13] | [14] | [15] | [16] | [17] | [18] | [19] | [20]

Reference: PubChem BioAssay (NCATS)
